# Assay outcomes deposited in PubChem by National Center for Advancing Translational Sciences (NCATS).
# Pf Dd2 growth = inhibitors of Plasmodium falciparum Dd2 growth | P. falciparum Dd2 growth, SYBR Green, 72 h | Potency, µM (doses to about 28.9 µM), inactives show at the highest dose activity, negative = inhibition, most hits filed as inhibitors | hit rate 4.3% among 120,000 | AID 1347417; active = well fitted inhibition curve with a large enough effect;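 also: plate controls were DMSO vehicle for no effect and reference drug for full effect; nearly all actives have a fitted effect of over 65% in size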
#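 Readout: SYBR Green fluorescence, 485 nm excitation, 535 nm emission, after ~16 h lysis at 37C. Before that, Dd2-infected red cells (2.5% hematocrit) grew 72 h with compound, 29 uM top final concentration.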
# Numbers without * were called inactive; i = inactive; [ ] = dose if it differs, or a comment. Shown is part of a subset that was picked to be rich in hits. Potency is read from the fitted curve at half-maximal effect.
SMILES,Pf Dd2 growth
COc1ccccc1-c1nc2c(c(SCc3cccc(Cl)c3)n1)Cc1c(CO)cnc(C)c1O2,2.5µM*
CCOc1ccc(C(=O)N2C[C@@H](CO)[C@H](c3nc(C4CC4)no3)C2)cc1,-5%
CCOc1ccc(-c2ccc(NS(=O)(=O)c3ccc(C)cc3)cc2)nn1,10µM*
COc1ccccc1C1C=C(c2ccc(Cl)cc2)Nc2nc(-c3ccc(Cl)cc3)nn21 (stereo unspecified),2.8µM*
CN(C)CC(=O)N1Cc2ccccc2CC2(CCCCN2C)C1 (stereo unspecified),-29%
CN1C(=O)[C@@H]2C[C@@H](CN2C(=O)c2ccc3c(c2)OCO3)Oc2ccccc21,12%[44.1 µM]
CCN1c2cc(C(=O)NC3CCCC3)ccc2C(=O)N2CCCCC21 (stereo unspecified),-10%
O=C(c1nc(-c2cccnc2)c2ccccn12)N1CCN(c2ncccn2)CC1,-2%
COc1ncccc1C(=O)N1CCc2onc(-c3cccc4ccccc34)c2C1,-20%
O=C(NC1CCN(c2cc(-c3ccc(F)cc3)[nH]n2)C1)c1ccc(Br)cc1 (stereo unspecified),i
Cc1ccc(F)cc1NC(=O)c1cc(-c2ccc[nH]2)n[nH]1,-14%
CCOC(=O)N1CCC(NC(=O)c2ccc3c(c2)N(Cc2cccc(C)c2)C(=O)c2ccccc2S3(=O)=O)CC1,11µM*
CCc1noc(-c2nc(-c3ccc(OC)c(F)c3)no2)n1,-23%
O=C(Cc1cccc(F)c1)NCc1nnc2c(-c3nc(C4CC4)no3)cccn12,i
CCOc1ccc(C(=O)Nc2ccc3nc(SCC(=O)N(C)c4ccccc4)sc3c2)cc1,8.9µM*
O=C1[C@@H]2C[C@@H](CN2C(=O)C2CCOCC2)Oc2ccccc2N1Cc1ccccn1,-18%[44.1 µM]
CN1CC(=O)N(C2CCCC2)Cc2c(NC3CCNCC3)ncnc21,-1%
O=C(N1CCC(Cc2nc(C3CCOCC3)no2)CC1)C1(c2ccccc2)CC1,10%
CCC(=O)N1CCN(c2nc3c(s2)CC(C(=O)Nc2cccc(C)c2C)CC3)CC1 (stereo unspecified),4µM*
CCc1ccccc1NC(=O)N1CCc2cc(OC)c(OC)cc2C1CC(=O)OC (stereo unspecified),i
CNC(=O)C(C)(C)N1CCC[C@H]1C(=O)NC1CCCC1,39%[44.1 µM]
CNC(=O)[C@@H](c1ccccc1)N1CCC[C@H]1C(=O)N1CCOCC1,2%[44.1 µM]
O=C1CCN(Cc2ccncc2F)CCCC(c2nc(-c3cccnc3)no2)CCN1 (stereo unspecified),i
COc1ccc(CNC(=O)CC2CCCCN(Cc3ccccc3)C2=O)cc1 (stereo unspecified),i
Cc1ccc(-c2nc(C)c(CCNC(=O)c3ccccc3Br)s2)cc1,-11%
SMILES,Pf Dd2 growth
O=C(Nc1cccc(C(F)(F)F)c1)N[C@H]1CO[C@H]2[C@@H]1OC[C@@H]2n1nnnc1-c1ccc2c(c1)OCO2,i
C[S+](=O)([O-])N1Cc2ccccc2CC2(CCN(Cc3ccccn3)CC2)C1,-19%
CCOc1ccccc1N1CC(c2nc3ccccc3n2CCCOc2ccccc2OC)CC1=O (stereo unspecified),i
CCN(CC)CCNC(=O)Cn1ncc2c3ccccc3n(Cc3ccc(Cl)cc3)c2c1=O,5µM*
CC(C)CN1C(=O)c2cccn2CC1C(=O)NCCCOC(C)C (stereo unspecified),-4%
O=S(=O)(Nc1nc2n(n1)C(c1ccccc1)C=C(c1ccc(Cl)cc1)N2)c1ccccc1 (stereo unspecified),27%
CC(=O)c1cc2c(cc1N/C(=N/S(=O)(=O)c1ccc(C)cc1)c1ccccc1)OCO2,-24%
CCc1ccc(Nc2ncnc3sc4c(c23)CCCC4)cc1,i
COc1cccc(F)c1-c1ccc(COc2ccc3c(cnn3CCC(=O)O)c2)cc1,-20%[44.1 µM]
C[S+](=O)([O-])c1ccc(-c2nc(C(=O)NCCc3ccc(Cl)cc3)n3ccncc23)cc1,8.9µM*
O=C(Cn1ncc2c3ccccc3n(Cc3cccc(Cl)c3)c2c1=O)N1CCCCCC1,8.9µM*
CCN(CC)C(=O)Cn1c(C)ccc(NS(=O)(=O)c2ccc(C)cc2)c1=O,9%
CC(C)(C)CC(=O)N1C[C@@H](CO)[C@H](c2nc(-c3ccncc3)no2)C1,-16%
COCCN1C(=O)[C@H]2CN(Cc3ccc(C)c(C)c3)C[C@H]2C1=O,28%
CC1=C(C(=O)Nc2ccccc2)C(c2ccccc2)n2nc(-c3ccco3)nc2N1 (stereo unspecified),i
CCCC(=O)N1Cc2ccccc2CC2(CCN(Cc3cccnc3)C2)C1 (stereo unspecified),11µM*
COc1ccc(Cl)cc1C(=O)N1C[C@@H](F)C[C@H]1C(=O)N1CCCCC1,-2%
N#C/C(=C\c1ccc(-c2cccc(Cl)c2)o1)C(=O)Nc1cccc(C(F)(F)F)c1,17%
Cc1c(Cl)cccc1NC(=O)Cn1ccn2nc(-c3ccccc3)c(CO)c2c1=O,1%
O=C(c1ccccc1Cl)N1CCC2(CC1)CC(=O)N(c1ccccc1)c1ccccc1O2,-23%
CC(C)C(=O)N1CCCN(S(C)(=O)=O)c2ccccc21,11%
Cc1ccc(-c2ccc3nnc(CNC(=O)CSc4ccncc4)n3n2)cc1,-7%
COc1ccc(C(CNC(=O)c2oc3ccc(C)cc3c2C)N2CCOCC2)cc1 (stereo unspecified),-19%
Cc1cc(CN2CC(Oc3ccc(F)cc3F)C2)no1,5%[44.1 µM]
O=C(NCC12CCC=C1N(CC1CC1)C(=O)CC2)c1nccc2ccccc12 (stereo unspecified),-9%
SMILES,Pf Dd2 growth
COc1ccccc1C(=O)N1CCC2(CC1)CN[S+](=O)([O-])c1ccccc1N2,-4%
COCCOCc1nc(C2CCCCN2C(=O)Nc2cccc(Cl)c2)no1 (stereo unspecified),i
CCN1CC2(CCC1=O)CCN(C(=O)c1ccc(OC)c(Cl)c1)CC2,-8%
O=C([C@@H]1Cc2nc[nH]c2CN1Cc1ccc(Cl)cc1)N1CCOCC1,i
COc1ccc(-n2nc(C(=O)N3CCN(c4ccccc4OC)CC3)c3c4ccccc4n(C)c3c2=O)cc1,73%
Fc1ccc(CNCc2cccnc2N2CCN(c3ccccn3)CC2)cc1F,5µM*
COC(=O)[C@@H]1Cc2c([nH]c3ccccc23)[C@@H]2C[C@@H](NCCNC(C)=O)C[C@@H](c3cccc(Cl)c3)N12,11µM*
CCOc1ccc(C(=O)N[C@H]2CC[C@H]2NC2CCOCC2)cc1Cl,-24%
CN1c2cc(C(N)=O)ccc2C(=O)N2CCCC21 (stereo unspecified),21%
CCn1cc(CN2CCCCC2c2nc(CCOCC3CCOCC3)no2)cn1 (stereo unspecified),-8%
COCCC1(NC(=O)CCc2ccc(OC)cc2)CCN(C2CCOCC2)CC1,i
